Of roughly 7,900 targets only a part is listed; those with a hit were picked by preference. About 0.6% of all pairs of compound and target were hits.
Tests used:
Test in all cases: log2 fold change, soluble protein after heating vs DMSO (PISA); higher = thermal stabilisation; K562 cells, 10 uM, 30 min; active = over 0.2 and 3.5 SD of the protein, either way, in both replicates (recomputed)
[1] = compound: C1=CC=C(C=C1)[C@H](COC2=CC3=C(C=C2)NC(=O)N3)NC(=O)C4=CC=CN(C4=O)CC5=CC(=C(C=C5)F)F
In short: (§1)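 K562 cells at 2×10^6 cells/mL were treated for 30 min with 10 μM compound, and aliquots were heated for 3 min over 48°C-58°C before pooling. Extraction used PBS with 0.5% NP-40 at 4°C, and soluble protein was the supernatant after 21,000xg for 90 min, measured by TMTpro 16plex LC-MS/MS with channel sums equalised. Thermal stability values, relative to control samples and from duplicates, are log2 fold changes.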

[2] = compound: CC1=C(SC2=C1C(=N[C@H](C3=NN=C(N32)C)CC(=O)N)C4=CC=C(C=C4)Cl)C
In short: as §1

[3] = compound: CC1=C2C(=CC=C1)N=C(N(C2=O)C3=CC=CC=C3C)CN4C=NC5=C(N=CN=C54)N
In short: as §1

[4] = compound: Cc1sc2c(c1C)C(c1ccc(Cl)cc1)=N[C@@H](CC(=O)OC(C)(C)C)c1nnc(C)n1-2
In short: as §1

[5] = compound: c1ccc([C@@H]2C[C@H]2NC2CCNCC2)cc1
In short: as §1

Measured: log2 fold change

HMGB3 (UniProt O15347)
Sequence of UniProt O15347 (O15347 whole entry, looked up): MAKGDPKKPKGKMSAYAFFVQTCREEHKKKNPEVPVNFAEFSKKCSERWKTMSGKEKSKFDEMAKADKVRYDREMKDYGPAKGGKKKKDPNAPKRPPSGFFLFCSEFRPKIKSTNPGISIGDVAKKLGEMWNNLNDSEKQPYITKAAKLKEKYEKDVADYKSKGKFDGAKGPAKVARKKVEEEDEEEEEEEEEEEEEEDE
inactive: [1] -0.005 | [2] 0.022 | [3] -0.03 | [4] -0.055 | [5] -0.033

GAPVD1 isoform 6 (UniProt Q14C86)
Sequence of UniProt Q14C86 (Q14C86 whole entry, looked up): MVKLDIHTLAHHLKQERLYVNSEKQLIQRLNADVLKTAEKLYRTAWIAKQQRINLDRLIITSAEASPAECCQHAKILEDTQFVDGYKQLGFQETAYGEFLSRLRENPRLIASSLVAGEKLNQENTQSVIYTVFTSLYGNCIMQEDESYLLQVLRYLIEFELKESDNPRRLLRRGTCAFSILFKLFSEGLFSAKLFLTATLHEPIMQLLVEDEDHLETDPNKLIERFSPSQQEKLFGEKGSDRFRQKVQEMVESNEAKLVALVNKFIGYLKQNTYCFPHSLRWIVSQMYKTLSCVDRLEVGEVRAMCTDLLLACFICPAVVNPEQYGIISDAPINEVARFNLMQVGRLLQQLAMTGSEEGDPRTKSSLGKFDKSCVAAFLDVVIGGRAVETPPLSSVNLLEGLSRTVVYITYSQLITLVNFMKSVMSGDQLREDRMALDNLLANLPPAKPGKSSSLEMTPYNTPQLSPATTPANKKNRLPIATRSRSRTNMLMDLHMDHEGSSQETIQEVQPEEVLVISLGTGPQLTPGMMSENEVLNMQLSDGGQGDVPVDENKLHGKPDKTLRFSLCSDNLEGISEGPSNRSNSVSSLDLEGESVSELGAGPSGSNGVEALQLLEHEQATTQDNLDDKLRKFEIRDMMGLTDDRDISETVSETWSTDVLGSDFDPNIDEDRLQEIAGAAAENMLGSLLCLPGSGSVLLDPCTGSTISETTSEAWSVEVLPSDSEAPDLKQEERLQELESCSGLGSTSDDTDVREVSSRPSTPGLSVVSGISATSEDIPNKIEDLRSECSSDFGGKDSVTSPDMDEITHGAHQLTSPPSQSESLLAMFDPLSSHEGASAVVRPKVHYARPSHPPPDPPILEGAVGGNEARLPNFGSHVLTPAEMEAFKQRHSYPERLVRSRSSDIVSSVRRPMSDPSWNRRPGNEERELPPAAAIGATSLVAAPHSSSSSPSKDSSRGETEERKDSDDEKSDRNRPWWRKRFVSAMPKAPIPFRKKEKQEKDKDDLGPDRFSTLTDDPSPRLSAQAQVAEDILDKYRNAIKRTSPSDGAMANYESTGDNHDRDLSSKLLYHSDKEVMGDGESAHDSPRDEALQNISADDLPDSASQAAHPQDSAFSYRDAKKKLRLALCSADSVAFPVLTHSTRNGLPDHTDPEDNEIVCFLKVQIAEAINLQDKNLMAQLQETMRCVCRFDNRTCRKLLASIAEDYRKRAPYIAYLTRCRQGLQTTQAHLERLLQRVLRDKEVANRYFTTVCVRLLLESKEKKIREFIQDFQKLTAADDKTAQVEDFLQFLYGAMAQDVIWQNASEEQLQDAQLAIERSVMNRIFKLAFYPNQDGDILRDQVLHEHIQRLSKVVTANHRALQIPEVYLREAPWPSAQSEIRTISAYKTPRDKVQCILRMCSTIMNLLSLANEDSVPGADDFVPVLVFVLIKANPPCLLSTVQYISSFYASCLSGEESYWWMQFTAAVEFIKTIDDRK
inactive: [1] -0.09 | [2] 0.008 | [3] 0.097 | [4] 0.012 | [5] -0.018

GDPD1 (UniProt Q8N9F7)
Sequence of UniProt Q8N9F7 (Q8N9F7 whole entry, looked up): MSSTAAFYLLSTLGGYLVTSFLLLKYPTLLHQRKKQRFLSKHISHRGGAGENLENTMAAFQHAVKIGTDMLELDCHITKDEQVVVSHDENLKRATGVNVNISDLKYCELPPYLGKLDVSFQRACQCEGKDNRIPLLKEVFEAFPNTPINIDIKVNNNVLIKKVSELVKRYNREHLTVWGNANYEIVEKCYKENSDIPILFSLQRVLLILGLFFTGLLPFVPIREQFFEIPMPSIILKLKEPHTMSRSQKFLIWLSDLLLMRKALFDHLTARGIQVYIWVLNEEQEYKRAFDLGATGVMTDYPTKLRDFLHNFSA
inactive: [1] -0.054 | [2] 0.003 | [3] 0.057 | [4] -0.024 | [5] 0.034

GLUD2 (UniProt P49448)
Sequence of UniProt P49448 (P49448 whole entry, looked up): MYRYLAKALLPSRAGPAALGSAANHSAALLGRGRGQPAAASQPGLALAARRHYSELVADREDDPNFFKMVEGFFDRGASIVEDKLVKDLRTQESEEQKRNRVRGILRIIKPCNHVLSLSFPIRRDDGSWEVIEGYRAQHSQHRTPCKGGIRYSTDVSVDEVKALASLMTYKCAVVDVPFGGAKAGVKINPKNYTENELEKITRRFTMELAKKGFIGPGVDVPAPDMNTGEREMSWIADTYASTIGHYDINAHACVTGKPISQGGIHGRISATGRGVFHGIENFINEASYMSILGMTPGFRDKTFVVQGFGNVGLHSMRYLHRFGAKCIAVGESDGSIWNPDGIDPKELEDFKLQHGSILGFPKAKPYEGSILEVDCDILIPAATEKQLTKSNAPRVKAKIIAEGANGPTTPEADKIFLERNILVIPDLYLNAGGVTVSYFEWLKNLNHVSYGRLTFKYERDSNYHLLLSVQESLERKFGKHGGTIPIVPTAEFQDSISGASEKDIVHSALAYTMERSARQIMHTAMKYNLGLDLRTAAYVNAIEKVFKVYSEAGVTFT
inactive: [1] 0.026 | [2] 0.061 | [3] -0.029 | [4] 0.047 | [5] -0.005

HOMER1 (UniProt Q86YM7)
Sequence of UniProt Q86YM7 (Q86YM7 whole entry, looked up): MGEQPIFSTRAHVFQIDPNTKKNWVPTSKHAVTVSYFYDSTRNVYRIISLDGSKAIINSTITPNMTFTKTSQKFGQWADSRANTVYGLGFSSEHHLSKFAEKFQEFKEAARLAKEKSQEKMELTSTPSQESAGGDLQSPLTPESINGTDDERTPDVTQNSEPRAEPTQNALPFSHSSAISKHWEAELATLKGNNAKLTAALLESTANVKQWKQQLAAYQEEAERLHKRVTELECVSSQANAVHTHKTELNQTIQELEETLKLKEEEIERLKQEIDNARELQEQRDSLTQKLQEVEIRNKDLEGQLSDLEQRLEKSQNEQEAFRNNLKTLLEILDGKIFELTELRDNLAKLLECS
inactive: [1] -0.08 | [2] 0.035 | [3] 0.02 | [4] -0.005 | [5] 0.007

GSR (UniProt P00390)
Sequence of UniProt P00390 (P00390 whole entry, looked up): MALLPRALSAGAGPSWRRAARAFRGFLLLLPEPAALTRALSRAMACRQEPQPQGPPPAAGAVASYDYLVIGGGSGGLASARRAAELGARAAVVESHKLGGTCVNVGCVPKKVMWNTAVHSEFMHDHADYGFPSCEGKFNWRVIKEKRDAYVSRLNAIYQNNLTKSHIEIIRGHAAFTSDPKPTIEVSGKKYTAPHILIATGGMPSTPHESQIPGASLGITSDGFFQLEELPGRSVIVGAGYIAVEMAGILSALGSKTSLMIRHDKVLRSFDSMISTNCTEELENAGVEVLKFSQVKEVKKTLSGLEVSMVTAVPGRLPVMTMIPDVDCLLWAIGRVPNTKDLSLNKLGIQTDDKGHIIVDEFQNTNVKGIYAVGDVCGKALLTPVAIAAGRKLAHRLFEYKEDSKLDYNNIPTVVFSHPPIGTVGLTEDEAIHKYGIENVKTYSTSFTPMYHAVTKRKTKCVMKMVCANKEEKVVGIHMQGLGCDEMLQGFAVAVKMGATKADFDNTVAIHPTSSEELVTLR
inactive: [1] 0.006 | [2] 0.044 | [3] 0.034 | [4] -0.023 | [5] -0.003

FOXK1 (UniProt P85037)
Sequence of UniProt P85037 (P85037 whole entry, looked up): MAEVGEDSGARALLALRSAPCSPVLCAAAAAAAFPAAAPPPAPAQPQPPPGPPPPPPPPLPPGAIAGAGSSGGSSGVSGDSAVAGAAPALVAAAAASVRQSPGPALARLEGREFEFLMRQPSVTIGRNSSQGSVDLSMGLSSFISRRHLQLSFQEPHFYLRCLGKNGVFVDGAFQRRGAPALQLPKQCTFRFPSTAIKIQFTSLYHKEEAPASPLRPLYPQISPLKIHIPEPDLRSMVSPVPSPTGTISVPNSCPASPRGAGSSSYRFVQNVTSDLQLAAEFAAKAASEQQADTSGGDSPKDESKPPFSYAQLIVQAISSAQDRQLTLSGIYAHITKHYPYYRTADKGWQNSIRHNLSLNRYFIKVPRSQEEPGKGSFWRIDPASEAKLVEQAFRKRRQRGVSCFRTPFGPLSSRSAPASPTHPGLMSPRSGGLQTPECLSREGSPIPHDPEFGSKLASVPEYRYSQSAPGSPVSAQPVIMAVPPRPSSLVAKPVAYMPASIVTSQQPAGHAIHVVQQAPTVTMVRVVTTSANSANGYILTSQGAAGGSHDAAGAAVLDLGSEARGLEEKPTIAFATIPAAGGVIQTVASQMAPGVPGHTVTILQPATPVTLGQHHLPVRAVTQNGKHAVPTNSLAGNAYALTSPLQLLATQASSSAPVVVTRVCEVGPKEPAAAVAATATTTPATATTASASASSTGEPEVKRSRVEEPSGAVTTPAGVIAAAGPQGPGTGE
inactive: [1] 0.104 | [2] -0.042 | [3] 0.253 | [4] -0.402 | [5] 0.049

IFITM3 (UniProt Q01628)
Sequence of UniProt Q01628 (Q01628 whole entry, looked up): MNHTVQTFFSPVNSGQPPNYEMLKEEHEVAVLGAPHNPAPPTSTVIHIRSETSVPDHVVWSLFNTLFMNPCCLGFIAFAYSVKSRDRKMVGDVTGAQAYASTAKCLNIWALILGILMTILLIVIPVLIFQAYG
inactive: [1] 0.038 | [2] -0.024 | [3] -0.06 | [4] 0.081 | [5] -0.014

GHDC (UniProt Q8N2G8)
Sequence of UniProt Q8N2G8 (Q8N2G8 whole entry, looked up): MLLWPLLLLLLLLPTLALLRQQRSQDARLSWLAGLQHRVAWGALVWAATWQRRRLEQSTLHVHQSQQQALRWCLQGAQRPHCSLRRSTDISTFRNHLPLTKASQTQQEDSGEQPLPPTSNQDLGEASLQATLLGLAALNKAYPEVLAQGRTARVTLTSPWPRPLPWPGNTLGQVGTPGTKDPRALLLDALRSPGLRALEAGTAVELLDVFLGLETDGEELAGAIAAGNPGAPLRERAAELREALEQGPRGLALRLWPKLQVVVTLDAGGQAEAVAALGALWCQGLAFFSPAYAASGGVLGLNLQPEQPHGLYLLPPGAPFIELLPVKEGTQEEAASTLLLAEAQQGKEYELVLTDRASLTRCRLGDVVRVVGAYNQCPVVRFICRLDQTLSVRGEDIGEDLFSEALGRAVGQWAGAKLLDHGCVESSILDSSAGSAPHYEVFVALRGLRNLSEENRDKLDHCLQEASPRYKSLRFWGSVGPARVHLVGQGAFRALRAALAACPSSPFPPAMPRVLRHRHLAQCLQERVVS
inactive: [1] 0.061 | [2] 0.016 | [3] 0.022 | [4] 0.031 | [5] -0.019
